About 83,000 compounds went through this panel and 20% of them were active in at least one assay; those are over-represented in the sample as a whole.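 Interpretation: 100, growth as untreated; towards 0, rising growth inhibition; 0, no net growth; 0 to -100, cell death. Compounds scoring below 10 were considered active.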 Values without a mark were called inactive. Active and inactive are the calls of the source.

In PubChem BioAssay (NCI) one finds growth data, which are given here for 9 compounds.

Test systems include NCI-H23 lung; NCI-H226 lung; NCI-H322M lung; HOP-62 NSCLC; NCI-H460 lung; HOP-92 NSCLC; NCI-H522 lung; A549/ATCC NSCLC; 786-0 renal; COLO 205 colon; K-562 leukemia; MALME-3M melanoma; MDA-MB-231 breast; RXF 393 renal; SF-268 CNS; SF-295 CNS; SF-539 CNS; UACC-257 melanoma; M14 melanoma; DU-145 prostate.
Test in all cases: NCI-60 one-dose screen, 48 h (100 = growth as untreated, 0 = no growth, -100 = all killed)
What all share (details): 10 µM unless noted

Regarding `CCCCCCCCCC1=NC(C)(C)CN1C(C)(C)CO`, the growth in the experiment on NCI-H23 lung was 89.1%; in the experiment with NCI-H226 lung, 105%; with NCI-H322M lung, 89.4%; in the experiment on HOP-62 NSCLC, 100%; in the experiment with NCI-H460 lung, 105%; with HOP-92 NSCLC, 91%. In addition, the growth in the experiment with NCI-H522 lung was 80.9%; in the experiment on A549/ATCC NSCLC it was 99.6%; in the experiment with 786-0 renal it was 100%; with COLO 205 colon it was 184%; with K-562 leukemia, -25.3% (active); in the experiment on MALME-3M melanoma, 106%. Further, the growth in the experiment with MDA-MB-231 breast is 88.1%; in the experiment with RXF 393 renal, 167%; with SF-268 CNS, 94%; in the experiment with SF-295 CNS, 122%; in the experiment on SF-539 CNS it was 87.3%; in the experiment on UACC-257 melanoma, 121%. Besides, the growth in the experiment on M14 melanoma is 113%.
Take `Cc1cc(NC(=O)c2ccc(N)cc2)ccc1N=Nc1ccc2cc(S(=O)(=O)O)cc(S(=O)(=O)O)c2c1`: the growth in the experiment on NCI-H23 lung is 103%; with NCI-H226 lung, 105%; with NCI-H322M lung, 125%; in the experiment on HOP-62 NSCLC, 106%; with NCI-H460 lung, 117%; in the experiment on HOP-92 NSCLC, 60.8%. In addition, the growth in the experiment on NCI-H522 lung was 129%; in the experiment with A549/ATCC NSCLC, 92.1%; in the experiment on 786-0 renal, 112%; with COLO 205 colon, 109%; in the experiment with K-562 leukemia, 110%; with MALME-3M melanoma, 116%. For the same compound, the growth in the experiment on MDA-MB-231 breast was 109%; in the experiment with RXF 393 renal it was 110%; in the experiment with SF-268 CNS, 115%; in the experiment on SF-295 CNS, 106%; in the experiment on SF-539 CNS it was 107%; in the experiment with UACC-257 melanoma, 102%. The growth with M14 melanoma was 112%.
As for `CC1(C)C2CCC(O)(C(=O)O)C1C2` (configuration not stated), the growth in the experiment on NCI-H23 lung is 113%; in the experiment on NCI-H226 lung, 113%; with NCI-H322M lung, 95.9%; in the experiment on HOP-62 NSCLC, 113%; in the experiment with NCI-H460 lung, 116%; with HOP-92 NSCLC, 117%. The growth with NCI-H522 lung is 117%; in the experiment with A549/ATCC NSCLC, 111%; with 786-0 renal, 107%; with COLO 205 colon it was 127%; in the experiment with K-562 leukemia, 108%; in the experiment with MALME-3M melanoma, 109%. Further, the growth with MDA-MB-231 breast was 98.9%; in the experiment on RXF 393 renal it was 136%; in the experiment on SF-268 CNS, 112%; in the experiment with SF-295 CNS it was 103%; in the experiment on SF-539 CNS it was 103%; in the experiment on UACC-257 melanoma it was 124%. Moreover, the growth in the experiment on M14 melanoma was 105%.
As to `COc1ccc2nc(NC(=O)/C(=C/c3cc(OC)c(OC)c(OC)c3)c3ccc(OC)c(OC)c3)sc2c1`, the growth in the experiment with NCI-H23 lung is 93.2%; in the experiment with NCI-H226 lung it was 80.2%; with NCI-H322M lung, 82.5%; in the experiment on HOP-62 NSCLC it was 87.8%; with NCI-H460 lung it was 111%; in the experiment with HOP-92 NSCLC, 74.3%. The growth in the experiment on NCI-H522 lung was 78.1%; with A549/ATCC NSCLC, 85.6%; in the experiment on 786-0 renal it was 100%; in the experiment with COLO 205 colon, 104%; in the experiment with DU-145 prostate, 106%; in the experiment with MALME-3M melanoma, 98%. In addition, the growth in the experiment on MDA-MB-231 breast is 68.8%; in the experiment on RXF 393 renal it was 107%; in the experiment on SF-268 CNS it was 99.9%; with SF-539 CNS, 102%; with UACC-257 melanoma, 97.2%; in the experiment with M14 melanoma, 104%.
Consider `CCN(CC)c1ccc2nc3c4ccccc4c(=O)cc-3n(-c3ccccc3)c2c1`, for which the growth with NCI-H23 lung was -3.45% (active); in the experiment on NCI-H226 lung, 5.4% (active); in the experiment with NCI-H322M lung, -23.5% (active); in the experiment on HOP-62 NSCLC it was 9.84% (active); in the experiment on NCI-H460 lung it was -41.5% (active); in the experiment on HOP-92 NSCLC, -7.83% (active). For the same compound, the growth is -8.95% (active) in the experiment on NCI-H522 lung; 11.6% in the experiment on A549/ATCC NSCLC; 4.36% (active) with 786-0 renal; -55.1% (active) with COLO 205 colon; 6.09% (active) with K-562 leukemia; -32.3% (active) with MALME-3M melanoma. Also, the growth with MDA-MB-231 breast was -24.1% (active); with RXF 393 renal, 6.05% (active); with SF-268 CNS it was 15.5%; in the experiment with SF-295 CNS, -36.7% (active); in the experiment with SF-539 CNS, -30% (active); in the experiment with UACC-257 melanoma it was -15.8% (active). Further, in the experiment with M14 melanoma, the growth was -56.8% (active).
Take `COc1ccc2c(c1)CCCC21C(=O)Nc2c(Cl)cccc21` (configuration not stated): the growth with NCI-H23 lung is 86%; in the experiment on NCI-H226 lung, 85.9%; with NCI-H322M lung, 88.1%; with HOP-62 NSCLC, 55.7%; in the experiment on NCI-H460 lung it was 94.4%; in the experiment on HOP-92 NSCLC, 72.3%. The growth with NCI-H522 lung was 27.7%; in the experiment on A549/ATCC NSCLC it was 68.7%; with 786-0 renal, 78.9%; in the experiment on COLO 205 colon, 80.6%; in the experiment on DU-145 prostate, 93%; in the experiment with MALME-3M melanoma, 63.3%. Besides, the growth is 77.4% in the experiment on MDA-MB-231 breast; 86.5% in the experiment on RXF 393 renal; 75.8% in the experiment on SF-268 CNS; 73.3% with SF-539 CNS; 83.8% in the experiment on UACC-257 melanoma; 38.8% in the experiment on M14 melanoma.
In the case of `CCCCC(CCc1ccccn1)C(=O)c1ccccc1` (configuration not stated), the growth was 98.8% in the experiment with NCI-H23 lung; 118% in the experiment with NCI-H226 lung; 103% in the experiment on NCI-H322M lung; 106% in the experiment with HOP-62 NSCLC; 112% in the experiment with NCI-H460 lung; 94.9% with HOP-92 NSCLC. In addition, the growth with NCI-H522 lung is 131%; in the experiment on A549/ATCC NSCLC, 111%; with 786-0 renal, 110%; with COLO 205 colon, 112%; in the experiment on K-562 leukemia it was 116%; with MALME-3M melanoma, 119%. For the same compound, the growth is 104% in the experiment with MDA-MB-231 breast; 109% in the experiment with RXF 393 renal; 122% in the experiment with SF-268 CNS; 104% in the experiment with SF-295 CNS; 107% in the experiment with SF-539 CNS; 123% with UACC-257 melanoma. The growth in the experiment with M14 melanoma is 108%.
With `CO[C@@]12[C@@H]3NC3CN1C1=C(C(=O)C(N)=C(C)C1=O)[C@@H]2COC(N)=O` (some centres not stated), the growth is -3.61% (active) in the experiment with NCI-H23 lung; -5.36% (active) with NCI-H226 lung; 14.4% in the experiment on NCI-H322M lung; 19.2% in the experiment with HOP-62 NSCLC; -18.9% (active) in the experiment with NCI-H460 lung; 12.8% in the experiment on HOP-92 NSCLC. Also, the growth with NCI-H522 lung is -9.07% (active); in the experiment with A549/ATCC NSCLC it was -61% (active); in the experiment with 786-0 renal, -3.82% (active); with COLO 205 colon, -0.289% (active); with K-562 leukemia it was 28.7%; in the experiment with MALME-3M melanoma it was -12% (active). For the same compound, the growth in the experiment on MDA-MB-231 breast was 67.5%; in the experiment on RXF 393 renal it was 11.9%; in the experiment on SF-295 CNS it was 5.61% (active); in the experiment with SF-539 CNS, 11.8%; with UACC-257 melanoma, -11.7% (active); in the experiment with M14 melanoma, 2.4% (active).
Turning to `c1ccc(C2=Nc3ccccc3SC2)cc1`, the growth was 93.5% in the experiment with NCI-H23 lung; 108% with NCI-H226 lung; 98.2% with NCI-H322M lung; 113% in the experiment on HOP-62 NSCLC; 99.3% with NCI-H460 lung; 62.1% in the experiment with HOP-92 NSCLC. Further, the growth is 99.6% in the experiment on NCI-H522 lung; 96.5% in the experiment on A549/ATCC NSCLC; 117% with 786-0 renal; 114% in the experiment on COLO 205 colon; 124% in the experiment on K-562 leukemia; 99.3% with MALME-3M melanoma. In addition, the growth in the experiment with MDA-MB-231 breast is 101%; in the experiment on RXF 393 renal, 129%; in the experiment on SF-295 CNS, 97.2%; with SF-539 CNS it was 103%; in the experiment on UACC-257 melanoma, 105%; in the experiment with M14 melanoma it was 103%.
